Columns and labels:
Assay in all cases: PBM binding z-score (relative to random genomic background probes); higher = stronger binding; sequences stand for … in GC…GCGATTGACAGCGTAGAATGAAGG
[1] = tested on: FXR:RXRa (NR concentration 270 nM, RXRa partner concentration 90 nM)
In short: (§1)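 Binding buffer was PBS pH 7.4 with 2% milk, 0.02% Triton X-100, 1 mM DTT, 0.2 mg/mL BSA and 0.4 mg/ml salmon testes DNA. In it, ligand-free nuclear receptor dimers were incubated 1 h on custom Agilent 4×180K protein-binding microarrays carrying double-stranded probes. Antibodies against each partner (one per run) detected binding, and z-scores were calculated against random background probes after regression normalization of scanned fluorescence.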

[2] = tested on: LXRa:RXRa (NR concentration 270 nM, RXRa partner concentration 90 nM)
In short: as §1

[3] = tested on: LXRa homodimer (NR concentration 270 nM)
In short: as §1

[4] = tested on: LXRb:RXRa (NR concentration 270 nM, RXRa partner concentration 90 nM)
In short: as §1

[5] = tested on: LXRb homodimer (NR concentration 270 nM)
In short: as §1

[6] = tested on: PPARa:RXRa (NR concentration 270 nM, RXRa partner concentration 90 nM)
In short: as §1

[7] = tested on: PPARg:RXRa (NR concentration 180 nM, RXRa partner concentration 90 nM)
In short: as §1

[8] = tested on: PPARg:RXRa 270nM:90nM, anti-RXR (NR concentration 270 nM, RXRa partner concentration 90 nM)
In short: as §1

[9] = tested on: PPARg:RXRa 30nM:10nM, anti-RXR (NR concentration 30 nM, RXRa partner concentration 10 nM)
In short: as §1

[10] = tested on: PPARg:RXRa 90nM:30nM, anti-RXR (NR concentration 90 nM, RXRa partner concentration 30 nM)
In short: as §1

[11] = tested on: PPARg:RXRa DBDmut IVT, anti-RXR (DBD mutation: RXRa K156A/R161A, NR concentration 270 nM, RXRa partner concentration 90 nM)
In short: as §1

[12] = tested on: PPARg:RXRa IVT, anti-PPARg (NR concentration 270 nM, RXRa partner concentration 90 nM)
In short: as §1

[13] = tested on: PPARg DBDmut:RXRa IVT, anti-PPARg (DBD mutation: PPARg1 K132A/R137A, NR concentration 270 nM, RXRa partner concentration 90 nM)
In short: as §1

[14] = tested on: PPARg DBDmut IVT, anti-PPARg (DBD mutation: PPARg1 K132A/R137A, NR concentration 270 nM)
In short: as §1

[15] = tested on: PPARg homodimer (NR concentration 180 nM)
In short: as §1

[16] = tested on: PXR:RXRa (NR concentration 270 nM, RXRa partner concentration 90 nM)
In short: as §1

[17] = tested on: PXR homodimer (NR concentration 270 nM)
In short: as §1

[18] = tested on: RARa:RXR (NR concentration 270 nM, RXRa partner concentration 90 nM)
In short: as §1

[19] = tested on: RARa homodimer (NR concentration 270 nM)
In short: as §1

[20] = tested on: RARb:RXRa (NR concentration 270 nM, RXRa partner concentration 90 nM)
In short: as §1

| Sequence | PBM binding z-score [1] | PBM binding z-score [2] | PBM binding z-score [3] | PBM binding z-score [4] | PBM binding z-score [5] | PBM binding z-score [6] | PBM binding z-score [7] | PBM binding z-score [8] | PBM binding z-score [9] | PBM binding z-score [10] | PBM binding z-score [11] | PBM binding z-score [12] | PBM binding z-score [13] | PBM binding z-score [14] | PBM binding z-score [15] | PBM binding z-score [16] | PBM binding z-score [17] | PBM binding z-score [18] | PBM binding z-score [19] | PBM binding z-score [20] |
| --- | --- | --- | --- | --- | --- | --- | --- | --- | --- | --- | --- | --- | --- | --- | --- | --- | --- | --- | --- | --- |
| CCTAGTTGGTCACGGTCACACACGCTATAGGTAC | 0.611 | 0.906 | 1.21 | 0.81 | 0.982 | 0.843 | 1.61 | 1.34 | 0.766 | 0.795 | 2.6 | 3.1 | 1.29 | 1.48 | 1.79 | 0.642 | 0.636 | 0.844 | 1.66 | 2.53 |
| CCTCCTGGGCCACGAAAGGTCATTGATTCAGTGA | 3.25 | 5.1 | 4.52 | 4.15 | -0.0448 | 4.14 | 1.39 | 2.94 | 0.283 | 2.02 | 0.578 | 2.2 | -0.811 | -1.6 | 1.96 | 5.33 | 0.829 | 4.92 | 0.516 | 3.97 |
| CGTACTGGGCCATTCAGAGGTCATTGATCATATG | 3.16 | 4.58 | 6.56 | 3.9 | 0.57 | 3.88 | 2.45 | 3.25 | 0.848 | 2.44 | 5.14 | 4.46 | 0.379 | 0.367 | 2.72 | 4.91 | 2.51 | 4.76 | 1.17 | 3.18 |
| CCTTACGGGTCACTGACAGGTTATAGCCTTTGGA | 5.57 | 4.01 | 0.368 | 3.43 | -0.148 | 4.99 | 4.28 | 4.31 | 1.31 | 2.99 | 2.98 | 3.74 | 0.266 | 0.106 | 3.2 | 3.83 | -0.0377 | 4.93 | 0.735 | 3.95 |
| CAAACTAGGTCAAAGGACAAAGTCGAGCCAACCA | 4.29 | 3.41 | 0.833 | 2.68 | 0.636 | 5.81 | 10.2 | 8.77 | 8.72 | 9.77 | 8.09 | 8.38 | 2.59 | 0.234 | 1.32 | 1.72 | 0.313 | 3.01 | 0.239 | 4.03 |
| AGAATGAGGTTACCAAAGATCTGGGAAACGCTTG | 1.57 | 2.23 | -0.414 | 1.23 | -0.401 | 3.4 | 2.74 | 2.37 | 0.756 | 1.91 | 3.41 | 3.25 | 0.193 | 0.0654 | 0.163 | 0.907 | -0.203 | 1.77 | -0.536 | 1.98 |
| GCGACTGGGGTATCAGCAGGTTACCATAACTTAA | -0.215 | 0.488 | -0.233 | 0.757 | -0.459 | 0.871 | 0.146 | 0.0504 | -0.489 | -0.489 | 1.21 | 0.938 | -0.348 | -0.554 | 0.313 | -0.149 | -0.238 | 0.3 | -0.218 | 0.249 |
| AGAATGAGGTTATGAAGATCAGGGAATTGCGGTC | 1.75 | 1.53 | 0.162 | 1.04 | -0.127 | 2.86 | 1.68 | 2.1 | 1.05 | 1.61 | 3.44 | 2.45 | 0.386 | -0.347 | 0.625 | 1.18 | 0.111 | 1.87 | 0.262 | 1.7 |
| TCTATTAGTTGATTAGCGCAACCGAAACAGCGGA | 0.828 | 0.894 | 0.314 | 0.663 | 0.632 | 0.774 | 0.0474 | 2.11 | 3.89 | 2.97 | 2.41 | 0.138 | 0.332 | 0.505 | 1.14 | 0.438 | 0.358 | 0.258 | 1.03 | 0.252 |
| AGTCAAAGTTCCCTAGGTAACGTAAGATTCAGCT | -0.33 | -0.385 | -0.0977 | -0.4 | -0.222 | -0.259 | 0.281 | 0.455 | 0.0394 | -0.0115 | -0.23 | 0.612 | -0.729 | 0.358 | -0.325 | 0.00195 | -0.697 | -0.125 | -0.463 | 0.687 |
| CCTGCTAGGTCAGGGTCAGCTAATCTACAGTATG | 3.6 | 2.42 | -0.231 | 2.55 | -0.944 | 3.92 | 2.82 | 3 | 0.682 | 1.83 | 3.18 | 3.55 | -0.395 | -0.875 | 0.967 | 2.73 | -0.26 | 3.48 | 0.175 | 4.42 |
| CCTTACGGGTCGAGGTTATAGCACGGGTGGTACG | 1.26 | 1.27 | -0.211 | 0.916 | -0.417 | 2.42 | 0.822 | 1.01 | -0.146 | 0.242 | -0.517 | 0.508 | -0.109 | -1.51 | 1.53 | 1.11 | 0.209 | 1.61 | -0.219 | 1.97 |
| TCGAGTAGGTTACCAGTGGGGCATTCAGCTTTCT | -0.0125 | 1.19 | -0.24 | 0.725 | -0.623 | 1.16 | 0.278 | 1.36 | 1.05 | 1.36 | 3.82 | 3.43 | -0.827 | -0.418 | 0.236 | -0.206 | -0.913 | 0.372 | -1.02 | 0.865 |
| TCTATTAGTTAAAGGGCAACCGACGAGTCCGTTT | 0.559 | 1.45 | 0.826 | 1.12 | 0.427 | 1.87 | 1.12 | 3.36 | 3.9 | 3.45 | 2.36 | 0.552 | 0.374 | 1.04 | 1.7 | 1.32 | 0.941 | 1.18 | 1.13 | 2.47 |
| TAGCTTAGGTCATGGGCCAGTATACCACGCGAAC | 4.7 | 3.6 | 0.14 | 2.77 | 0.0949 | 4.23 | 2.88 | 3.21 | 0.853 | 2.08 | 1.43 | 2.29 | 0.945 | -0.133 | 1.14 | 1.82 | -0.151 | 2.69 | 0.342 | 4.1 |
